Drawing on PubChem BioAssay (EPA / NIEHS), this text covers AC50 and outcome for 7 compounds.

SMILES strings stand for the structures. Where “and” joins values, the source holds several entries; their conditions need not be identical. Equal values may be shown once. Inconclusive results are not listed. Some compounds were tested as several samples or in several runs, with calls that do not always agree. Calls of active or inactive are those of the source. How the source made its calls, unless noted: active means hit-call score of the fitted dose curve at least 0.9, where 1 is the maximum; inactive means score below 0.9.

Read-out in assay [1]: Monocyte Chemoattractant Protein-1 (MCP1), CCL2 (gene 6347)
Description: BSK_LPS_MCP1: BioMAP Diversity Plus: LPS Assay for Monocyte Chemoattractant Protein-1 (MCP1) Biomarker Activity (AID 2283081).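 On AC50: secreted MCP-1 protein quantified by ELISA in culture supernatant.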 The note with it: primary human HUVEC with PBMC; actives raise or lower the signal. In outline:
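Human endothelial–PBMC co-cultures were dosed with chemical, then LPS-driven MCP-1 levels were quantified by ELISA at 24 h. Activity in either direction was fitted versus DMSO negative control.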

Assay [2] is described as follows: BSK_LPS_PGE2: BioMAP Diversity Plus: LPS Assay for Prostaglandin E2 (PGE2) Biomarker Activity (AID 2283082).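 On AC50: secreted prostaglandin E2 measured by ELISA in LPS-stimulated co-culture.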 The note with it: primary human HUVEC with PBMC; actives raise or lower the signal. In outline:
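Primary human endothelial cells and blood mononuclear cells, co-cultured with LPS, receive test chemical; PGE2 ELISA follows at 24 h, with SRB-stained parallel cultures flagging cytotoxicity.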

Read-out in assay [3]: Macrophage colony-stimulating factor (MCSF), CSF1 (gene 1435)
The assay is described as follows: BSK_LPS_MCSF: BioMAP Diversity Plus: LPS Assay for Macrophage colony-stimulating factor (MCSF) Biomarker Activity (AID 2283083). The note with it: primary human HUVEC with PBMC; actives raise or lower the signal. In outline: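 ELISA readout of M-CSF after 24 h compound exposure in a human endothelial/PBMC co-culture. Activity, in either direction, is fitted relative to DMSO vehicle.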

Read-out in assay [4]: Tissue Factor, F3 (gene 2152)
The assay is described as follows: BSK_LPS_TissueFactor: BioMAP Diversity Plus: LPS Assay for Tissue Factor Biomarker Activity (AID 2283084). The note with it: primary human HUVEC with PBMC; actives raise or lower the signal. A digest of the protocol:
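ELISA signal for cell-surface Tissue Factor (CD142) was read 24 h after compound dosing of an LPS-stimulated human endothelial–PBMC primary co-culture. Gain or loss of signal was scored relative to DMSO.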

Read-out in assay [5]: CD38, CD38 (gene 952)
Description: BSK_SAg_CD38: BioMAP Diversity Plus: SAg Assay for CD38 Biomarker Activity (AID 2283087). The note with it: primary human HUVEC with PBMC; actives raise or lower the signal. A digest of the protocol: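 Measures CD38 on a human endothelial/PBMC co-culture driven by SEB and TSST-1, 24 h after compound exposure, using ELISA with fluorescence detection; DMSO defines baseline for bidirectional curve fitting.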

Read-out in assay [6]: CD40, CD40 (gene 958)
Description: BSK_SAg_CD40: BioMAP Diversity Plus: SAg Assay for CD40 Biomarker Activity (AID 2283088). The note with it: primary human HUVEC with PBMC; actives raise or lower the signal. A digest of the protocol:
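Compounds were dosed onto a human primary endothelial–PBMC co-culture, and after 24 h CD40 was quantified by ELISA using a fluorescence signal. Activity in either direction was fitted relative to DMSO.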

Read-out in assay [7]: CD69, CD69 (gene 969)
The assay is described as follows: BSK_SAg_CD69: BioMAP Diversity Plus: SAg Assay for CD69 Biomarker Activity (AID 2283089).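 On AC50: cell surface CD69 protein quantified by ELISA with fluorescence detection.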 The note with it: primary human HUVEC with PBMC; actives raise or lower the signal. In outline:
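Endothelial/PBMC co-culture; chemical added; 24 h incubation; CD69 ELISA with fluorescence detection; bidirectional fit vs DMSO.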

Read-out in assay [8]: Monocyte Chemoattractant Protein-1 (MCP1), CCL2 (gene 6347)
The assay is described as follows: BSK_SAg_MCP1: BioMAP Diversity Plus: SAg Assay for Monocyte Chemoattractant Protein-1 (MCP1) Biomarker Activity (AID 2283090). The note with it: primary human HUVEC with PBMC; actives raise or lower the signal. A digest of the protocol: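 Values derive from bidirectional fitting of ELISA-measured MCP1 against DMSO controls. Readings were taken 24 h after dosing human vascular endothelial cells co-cultured with peripheral blood mononuclear cells under superantigen stimulation.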

Read-out in assay [9]: E-selectin (Homo sapiens) (UniProt P16581)
Description: BSK_SAg_Eselectin: BioMAP Diversity Plus: SAg Assay for Eselectin Biomarker Activity (AID 2283091). The note with it: primary human HUVEC with PBMC; actives raise or lower the signal. In outline:
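Co-culture: HUVEC + PBMC. Dose compound; 24 h. ELISA for E-selectin. Bidirectional fit vs DMSO.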

Read-out in assay [10]: Monokine induced gamma interferon (MIG), CXCL9 (gene 4283)
Description: BSK_SAg_MIG: BioMAP Diversity Plus: SAg Assay for Monokine induced gamma interferon (MIG) Biomarker Activity (AID 2283092). The note with it: primary human HUVEC with PBMC; actives raise or lower the signal. In outline:
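Measures CXCL9 protein by ELISA in a human vascular primary-cell co-culture (umbilical vein endothelium with PBMC) 24 h after chemical addition. Activity is scored up or down from the DMSO control.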

Assay [11] can be described thus: BSK_SAg_PBMCCytotoxicity: PBMC Cytotoxicity Assessment in the BioMAP Diversity Plus: SAg Assay (AID 2283093).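 Further: PBMC viability measured as Alamar Blue reduction fluorescence at 546/580 nm; fitted both ways against DMSO so a hit may be loss or gain of signal.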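 On AC50: PBMC superantigen activated with SEB plus TSST-1 one hour after compound addition.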 The note with it: primary human HUVEC with PBMC. In outline:
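Alamar Blue reduction (6 h, 546/580 nm) reports PBMC cytotoxicity after 90 h superantigen activation (SEB, TSST-1; 20 ng/mL final each) with 1 h compound pre-treatment. Gain or loss of signal fitted versus DMSO.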

Read-out in assay [12]: Interleukin-8 (IL8), CXCL8 (gene 3576)
Description: BSK_SAg_IL8: BioMAP Diversity Plus: SAg Assay for Interleukin-8 (IL8) Biomarker Activity (AID 2283094). The note with it: primary human HUVEC with PBMC; actives raise or lower the signal. In outline: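 Primary human endothelial cells with PBMC, exposed 24 h; IL-8 determined by ELISA, analysed bidirectionally relative to DMSO.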

Assay [13] in a line: BSK_SAg_Proliferation: Cell Proliferation Assessment in the BioMAP Diversity Plus: SAg Assay (AID 2283095).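 Further: relative cell number as total protein by SRB absorbance in sub-confluent culture.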 The note with it: primary human HUVEC with PBMC. A digest of the protocol: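 A human primary co-culture of umbilical vein endothelium and blood mononuclear cells receives compound; relative cell number is quantified at 96 h by SRB staining and 560 nm absorbance, with DMSO-referenced bidirectional curve fitting.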

Assay [14] in a line: BSK_SAg_SRB: Viability Assessment in the BioMAP Diversity Plus: SAg Assay (AID 2283096).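 Further: cells read one day after compound addition; hits may be either gain or loss of signal compared with DMSO.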 The note with it: primary human HUVEC with PBMC. A digest of the protocol: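 This overt-cytotoxicity endpoint quantifies protein in human endothelial/PBMC co-cultures at 24 h using SRB absorbance (560 nm) after trichloroacetic acid fixation. Values reflect signal change from the DMSO negative control, fitted bidirectionally.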

The target of assay [15] is human CYP2B6, CYP2B6 (gene 1555) (UniProt P20813). The assay is described as follows: NVS_ADME_hCYP2B6: NovaScreen (NVS) CYP450-related Enzyme Activity (ADME) Assay for human CYP2B6 (AID 2283101; active means hit-call score of the fitted dose curve at least 0.9, where 1 is the maximum). In outline: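 Recombinant protein, specific fluorescent substrate, read at 1 h post-dosing. Primary: single 10 uM, duplicate; follow-up: concentration series. Activity = signal loss vs acetonitrile baseline, with positive and negative controls on every plate.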

Read-out in assay [16]: Interleukin-1 alpha (IL1a), IL1A (gene 3552)
The assay is described as follows: BSK_LPS_IL1a: BioMAP Diversity Plus: LPS Assay for Interleukin-1 alpha (IL1a) Biomarker Activity (AID 2283080). The note with it: primary human HUVEC with PBMC; actives raise or lower the signal. In outline:
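ELISA read-out of IL-1 alpha from a human primary vascular co-culture (endothelium plus PBMC) under LPS, sampled 24 hours post-dosing. Activity was fitted in both directions relative to DMSO controls.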

Read-out in assay [17]: Tumor necrosis factor (Homo sapiens) (UniProt P01375)
Description: BSK_LPS_TNFa: BioMAP Diversity Plus: LPS Assay for Tumour Necrosis Factor alpha (TNFa) Biomarker Activity (AID 2283085).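 On AC50: TNFa protein level quantified by ELISA in the co-culture.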 The note with it: primary human HUVEC with PBMC; actives raise or lower the signal. In outline: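 ELISA-based TNFa endpoint in a human endothelial–PBMC co-culture sampled 24 h post-exposure. Curves were fitted in both directions using DMSO as baseline of activity.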

Read-out in assay [18]: Vascular cell adhesion molecule 1 (VCAM1), VCAM1 (gene 7412)
Description: BSK_LPS_VCAM1: BioMAP Diversity Plus: LPS Assay for Vascular cell adhesion molecule 1 (VCAM1) Biomarker Activity (AID 2283086). The note with it: primary human HUVEC with PBMC; actives raise or lower the signal. In outline:
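Measured by ELISA: VCAM-1 in LPS-activated HUVEC/PBMC co-cultures 24 h after treatment. Values reflect bidirectional fitting with DMSO as baseline.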

Sequence of E-selectin (Homo sapiens) (P16581 whole entry, looked up): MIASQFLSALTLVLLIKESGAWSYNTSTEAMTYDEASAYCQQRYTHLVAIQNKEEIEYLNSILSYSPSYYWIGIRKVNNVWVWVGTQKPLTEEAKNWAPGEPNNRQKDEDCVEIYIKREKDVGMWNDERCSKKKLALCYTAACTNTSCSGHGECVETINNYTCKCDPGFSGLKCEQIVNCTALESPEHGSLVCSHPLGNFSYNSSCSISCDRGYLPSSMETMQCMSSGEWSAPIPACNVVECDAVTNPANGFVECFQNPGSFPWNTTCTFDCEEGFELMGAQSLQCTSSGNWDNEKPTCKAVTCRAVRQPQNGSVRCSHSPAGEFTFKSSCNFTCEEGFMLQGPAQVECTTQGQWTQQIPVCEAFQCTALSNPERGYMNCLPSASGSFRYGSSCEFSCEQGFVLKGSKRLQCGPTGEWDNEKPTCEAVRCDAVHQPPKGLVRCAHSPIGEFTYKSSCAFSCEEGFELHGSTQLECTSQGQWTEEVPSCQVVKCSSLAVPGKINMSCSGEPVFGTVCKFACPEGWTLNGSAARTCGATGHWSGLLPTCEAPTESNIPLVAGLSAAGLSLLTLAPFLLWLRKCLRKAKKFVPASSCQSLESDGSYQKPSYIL
Sequence of Tumor necrosis factor (Homo sapiens) (P01375 whole entry, looked up): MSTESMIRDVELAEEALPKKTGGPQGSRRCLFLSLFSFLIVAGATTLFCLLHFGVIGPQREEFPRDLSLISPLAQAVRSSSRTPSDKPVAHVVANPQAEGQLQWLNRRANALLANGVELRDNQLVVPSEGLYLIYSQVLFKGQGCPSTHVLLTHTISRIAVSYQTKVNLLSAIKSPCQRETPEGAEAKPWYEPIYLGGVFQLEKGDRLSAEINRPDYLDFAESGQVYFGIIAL
Sequence of human CYP2B6, CYP2B6 (gene 1555) (P20813 whole entry, looked up): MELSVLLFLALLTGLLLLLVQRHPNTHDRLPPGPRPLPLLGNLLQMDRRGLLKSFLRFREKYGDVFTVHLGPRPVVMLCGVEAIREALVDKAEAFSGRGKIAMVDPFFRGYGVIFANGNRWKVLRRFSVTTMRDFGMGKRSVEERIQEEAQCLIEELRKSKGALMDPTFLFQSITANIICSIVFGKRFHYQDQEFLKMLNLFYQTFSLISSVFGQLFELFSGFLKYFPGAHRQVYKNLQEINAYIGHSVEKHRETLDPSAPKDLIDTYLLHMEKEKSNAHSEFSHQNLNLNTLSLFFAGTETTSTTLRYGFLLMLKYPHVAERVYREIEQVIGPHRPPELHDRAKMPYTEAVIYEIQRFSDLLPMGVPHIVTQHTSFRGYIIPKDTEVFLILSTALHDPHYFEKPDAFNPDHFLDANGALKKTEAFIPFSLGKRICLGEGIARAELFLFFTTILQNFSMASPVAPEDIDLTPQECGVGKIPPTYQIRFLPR

In the case of `CN(Cc1cnc2nc(N)nc(N)c2n1)c1ccc(C(=O)N[C@@H](CCC(=O)O)C(=O)O)cc1`, the AC50 in assay [1] is 0.1 µM (active); in assay [13], 3.39 µM (active) and 2.18 µM (active) and 1.17 µM (active). Also, the result in assay [1], in assay [2], in assay [3], in [4], in assay [5] and in assay [6] was inactive. The outcome in assay [7], in assay [8], in [9], in assay [10], in [11] and in [12] was inactive. For the same compound, the result in [14] and in [15] was inactive.

Take `COCN(COC)c1nc(N(COC)COC)nc(N(COC)COC)n1`: the outcome in assay [16], in assay [1], in [2], in [3], in assay [4] and in [17] was inactive. The result in [18], in [5], in assay [6], in assay [7], in assay [8] and in [9] was inactive. Also, the result in [10], in assay [11], in assay [12], in assay [13] and in [14] was inactive.

Turning to `CCCCCc1ccc(O)cc1`, the half-maximal activity concentration (AC50) in assay [16] was 31.7 µM (active); in assay [1], 31.4 µM (active); in assay [2] it was 1.39 µM (active); in [3], 27.2 µM (active); in [4] it was 29 µM (active); in assay [17] it was 31.4 µM (active). In addition, the concentration at half-maximal activity (AC50) is 33.6 µM (active) in [5]; 29.6 µM (active) in [6]; 30.9 µM (active) in assay [7]; 27.5 µM (active) in assay [8]; 26.8 µM (active) in assay [9]; 36.7 µM (active) in assay [10]. Besides, the concentration at half-maximal activity (AC50) was 13.5 µM (active) in [11], 30.6 µM (active) in assay [12], 15.3 µM (active) in assay [13] and 25.9 µM (active) in assay [14].

Regarding `O=P(O)(O)CCC(F)(F)C(F)(F)C(F)(F)C(F)(F)C(F)(F)C(F)(F)C(F)(F)C(F)(F)F`, the outcome in [16], in [1], in assay [2], in [4], in assay [5] and in [6] was inactive. The outcome in [7], in assay [8], in assay [9], in [10], in assay [11] and in assay [12] was inactive. Also, in assay [13], the outcome was inactive. For the same compound, the concentration at half-maximal activity (AC50) in assay [2] was 30 µM (active); in [3] it was 27.7 µM (active) and 30 µM (active); in assay [5], 30 µM (active); in [6], 30 µM (active); in assay [14] it was 25.1 µM (active) and 38.3 µM (active).

On to `O=C1c2ccc(O)c(O)c2C(=O)c2c(O)ccc(O)c21`, for which the result in [1], in assay [2], in [3], in [4], in [5] and in [6] was inactive. For the same compound, the result in assay [7], in assay [8], in assay [9], in [10], in assay [11] and in assay [12] was inactive. Also, the result in assay [13] and in assay [14] was inactive.

In the case of `CCCCc1oc2ccccc2c1C(=O)c1cc(I)c(OCCN(CC)CC)c(I)c1`, the half-maximal activity concentration (AC50) in assay [1] was 26.1 µM (active); in [3], 10.8 µM (active); in [4], 25.2 µM (active); in assay [17] it was 23.5 µM (active); in [5], 12.4 µM (active); in assay [6], 10.5 µM (active). In addition, the AC50 in [7] is 11.4 µM (active); in assay [8], 20.5 µM (active); in [9] it was 22.7 µM (active); in [10], 22.9 µM (active); in assay [11], 8.86 µM (active); in assay [12], 15.1 µM (active). For the same compound, the AC50 in [13] is 4.1 µM (active); in [14] it was 13.4 µM (active). Moreover, the outcome in [2] was inactive.

With `Cc1cccc2c1ccc1ccccc12`, the outcome in assay [1], in assay [2], in [3], in [5], in assay [6] and in [7] was inactive. The outcome in assay [8], in assay [9], in assay [10], in [11], in assay [12] and in assay [13] was inactive. In addition, in assay [14], the result was inactive. For the same compound, the AC50 in [4] is 3.97 µM (active).
